{"source": "PubChem BioAssay (NCATS)", "note": "Results filed as inconclusive are left out. Entries that show only a call come without a potency. The source made the active and inactive calls. Calls follow the shape of the dose curve; as a rule, active = well fitted inhibition curve with a large enough effect; inconclusive = small, poorly fitted or top-dose-only effect; inactive = flat fitted curve, though single readings scatter. Potency is read from the fitted curve at half-maximal effect.", "data": [{"biological_target": "Dual specificity protein kinase CLK4 (Homo sapiens) (UniProt Q9HAZ1)", "sequence (Q9HAZ1 whole entry, looked up)": "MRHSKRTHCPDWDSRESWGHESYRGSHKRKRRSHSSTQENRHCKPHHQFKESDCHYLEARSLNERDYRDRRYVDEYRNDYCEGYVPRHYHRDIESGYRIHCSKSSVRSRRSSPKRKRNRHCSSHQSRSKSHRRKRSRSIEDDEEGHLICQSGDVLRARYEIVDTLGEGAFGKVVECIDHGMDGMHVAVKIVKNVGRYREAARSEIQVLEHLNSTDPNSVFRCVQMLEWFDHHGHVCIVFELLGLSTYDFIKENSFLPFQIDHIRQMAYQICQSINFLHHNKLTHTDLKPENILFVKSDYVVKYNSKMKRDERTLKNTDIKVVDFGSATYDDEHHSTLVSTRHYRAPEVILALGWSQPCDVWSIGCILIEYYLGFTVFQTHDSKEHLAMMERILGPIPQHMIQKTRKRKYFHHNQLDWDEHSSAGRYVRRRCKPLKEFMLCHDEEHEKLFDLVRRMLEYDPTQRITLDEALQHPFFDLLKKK", "assay": "qHTS Assay for Inhibitors of CDC-like Kinase 4 (Kinase-Glo Assay) (AID 1770); also: nearly all actives have a fitted effect of over 65% in size", "conditions": "recombinant Clk4, Kinase-Glo ATP depletion luminescence; series mostly up to 66.7 µM", "experimental": "NIH Molecular Libraries Probe Production Centers Network [MLPCN] NIH Chemical Genomics Center [NCGC] MLPCN Grant: 1R03MH084827-01 Assay Submitter (PI): Tom Misteli NCGC Assay Overview: Clk4 (Invitrogen, cat# PV3839) was assayed using ATP and the RS repeat peptide (AnaSpec cat # 61722) as substrates. Following the Clk4 reaction, the remaining ATP levels were detected using Promega Kinase-Glo technology wherein the remaining ATP from the kinase reaction is detected using Ultra-Glo luciferase and D-luciferin which generates a bioluminescence signal from the ATP. The positive control for the assay was TG003 (Sigma-Aldrich, cat# 300801-52-9) which has been described as an inhibitor of Clk 4[1].\nNCGC Assay Protocol Summary: Two uL/well of substrate-buffer solution (100 uM RS peptide, 1 uM ATP, 25 mM Tris pH7.5, 10 mM MgCl2, 0.5 mM EGTA, 2.5 mM DTT, 0.01% Triton X-100 final concentration) was dispensed into 1536-well, assay plates (Greiner, solid white medium-binding plates) with Aurora Discovery BioRAPTR Flying Reagent Dispenser (FRD; Beckton-Dickenson). Using a Kalypsys pin tool equipped with a 1536-pin tool, 23 nL of compound solution was transferred to the assay plate. One uL/ well Clk4-buffer solution (25 nM Clk4, 25 mM Tris pH 7.5, 10 mM MgCl2, 0.5 mM EGTA, 2.5 mM DTT, 0.01% Triton X-100, final concentrations) was then added using the FRD yielding a total kinase reaction volume of 3 uL/ well. After 4.5 hours of room temperature incubation, 3 uL Kinase-Glo reagent was added for a final assay volume of 6 uL/ well. Luminescence was detected with the ViewLux plate reader (Perkin Elmer, Waltham, MA) after 5 min incubation using a 5 second exposure time and 2x binning.", "values": [{"smiles": "O=c1c(-c2ccccc2)nc2cnc(Oc3ccccc3)nc2n1C[C@H]1CCCO1", "Potency": "inactive"}, {"smiles": "COc1cccc(-c2nc(NCCN3CCOCC3)c3ccccc3n2)c1", "Potency": "15.8 µM (active)"}, {"smiles": "Cc1cccc(CNc2ncncc2-c2ccccc2C)c1", "Potency": "inactive"}, {"smiles": "CN1CCN(c2ncnc3ccc(-c4cccc(C#N)c4)cc23)CC1", "Potency": "15.8 µM (active)"}, {"smiles": "COc1ccccc1CNc1ncncc1-c1ccccc1Cl", "Potency": "inactive"}, {"smiles": "O=c1c(-c2ccccc2)nc2cncnc2n1Cc1ccccc1", "Potency": "inactive"}, {"smiles": "COc1cccc(Nc2ncc3nc(-c4cccs4)c(=O)n(C[C@H]4CCCO4)c3n2)c1", "Potency": "inactive"}, {"smiles": "c1ccc(Nc2nc(-c3cccnc3)nc3ccccc23)cc1", "Potency": "2.51 µM (active)"}, {"smiles": "CCNc1ncc2nc(CCc3ccccc3)c(=O)n(Cc3cccc(OC)c3)c2n1", "Potency": "inactive"}, {"smiles": "COc1ccc(-n2c(=O)c(-c3cccs3)nc3cnc(N4CCN(C)CC4)nc32)cc1", "Potency": "inactive"}, {"smiles": "COc1ccc2[nH]cc(CCNc3ncncc3-c3ccc4c(c3)OCO4)c2c1", "Potency": "8.91 µM (active)"}, {"smiles": "CN1CCN(c2ncc3nc(CCc4ccccc4)c(=O)n(CCc4ccccc4)c3n2)CC1", "Potency": "inactive"}, {"smiles": "Cc1nc2cnc(OCc3ccccc3)nc2n(CCc2ccccc2)c1=O", "Potency": "inactive"}, {"smiles": "COc1ccc(Oc2ncc3nc(-c4ccccc4)c(=O)n(C[C@H]4CCCO4)c3n2)cc1", "Potency": "inactive"}, {"smiles": "CCNc1ncc2nc(-c3ccc(OC)cc3)c(=O)n(C)c2n1", "Potency": "inactive"}, {"smiles": "COc1ncc2nc(-c3ccccc3)c(=O)n(CCc3ccccc3)c2n1", "Potency": "inactive"}, {"smiles": "CN(C)c1ncnc2ccc(-c3cccc(NS(C)(=O)=O)c3)cc12", "Potency": "11.2 µM (active)"}, {"smiles": "Cn1c(=O)c(-c2ccc(Cl)cc2)nc2cncnc21", "Potency": "inactive"}, {"smiles": "COc1ccccc1CNc1ccnc(-c2cccnc2)n1", "Potency": "28.2 µM (active)"}, {"smiles": "FC(F)(F)c1ccccc1-c1nc(NCc2cccnc2)c2ccccc2n1", "Potency": "inactive"}, {"smiles": "O=c1c(-c2ccccc2)nc2cnc(N3CCOCC3)nc2n1CCc1ccccc1", "Potency": "inactive"}, {"smiles": "COc1ccccc1-c1ccc2ncnc(N3CCNCC3)c2c1", "Potency": "4.47 µM (active)"}, {"smiles": "O=c1c(CCc2ccccc2)nc2cnc(N3CCOCC3)nc2n1-c1ccccc1", "Potency": "inactive"}, {"smiles": "COc1cccc(Cn2c(=O)c(CCc3ccccc3)nc3cnc(N4CCN(C)CC4)nc32)c1", "Potency": "inactive"}, {"smiles": "Clc1ccccc1-c1ccc2ncnc(NCCN3CCOCC3)c2c1", "Potency": "28.2 µM (active)"}, {"smiles": "COc1cccc(-c2cncnc2NCc2ccccc2OC)c1", "Potency": "14.1 µM (active)"}, {"smiles": "CCNc1ncc2nc(CCc3ccccc3)c(=O)n(C3CC3)c2n1", "Potency": "inactive"}, {"smiles": "COc1ccc(-n2c(=O)c(CCc3ccccc3)nc3cnc(OC)nc32)cc1", "Potency": "inactive"}, {"smiles": "N#Cc1cccc(-c2ccc3ncnc(NCc4cccs4)c3c2)c1", "Potency": "10 µM (active)"}, {"smiles": "c1ccc2c(NCCN3CCOCC3)nc(-c3ccoc3)nc2c1", "Potency": "inactive"}, {"smiles": "COCCn1c(=O)c(-c2ccc(F)cc2)nc2cnc(Oc3ccccc3)nc21", "Potency": "inactive"}, {"smiles": "COc1ccc(Oc2ncc3nc(-c4ccc(F)cc4)c(=O)n(CCC#N)c3n2)cc1", "Potency": "inactive"}, {"smiles": "CN(Cc1ccco1)c1cc(-c2ccc3c(c2)OCO3)ncn1", "Potency": "2 µM (active)"}, {"smiles": "CN(Cc1ccco1)c1ncnc2ccc(-c3cccc(NS(C)(=O)=O)c3)cc12", "Potency": "7.08 µM (active)"}, {"smiles": "Cc1ccccc1-c1ccc2ncnc(-n3ccnc3)c2c1", "Potency": "7.94 µM (active)"}, {"smiles": "COc1ccccc1CNc1ncncc1-c1ccccc1C(F)(F)F", "Potency": "inactive"}, {"smiles": "COCCn1c(=O)c(-c2ccc(F)cc2)nc2cnc(Nc3cccc(OC)c3)nc21", "Potency": "inactive"}, {"smiles": "CN(C)c1ccc(-c2cc(N(C)Cc3ccco3)ncn2)cc1", "Potency": "25.1 µM (active)"}, {"smiles": "COc1ccc2[nH]cc(CCNc3cc(-c4ccccc4OC)ncn3)c2c1", "Potency": "12.6 µM (active)"}, {"smiles": "CN1CCN(c2ncnc3ccc(-c4ccccc4C(F)(F)F)cc23)CC1", "Potency": "inactive"}]}]}
